Experimental data as given in PubChem BioAssay.
Unmarked numbers belong to inactive results. Where a call stands in place of a potency, no number is given. For some of these results: Potency and affinity values are given separately. The source made the active and inactive calls. Unless noted, no rule for the calls is given here.

What was measured:
[1] = antimalarial activity against Dd2 strain (AID 2302;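 active = growth inhibition above 50% at the single 2 µM test dose, taken to imply half-maximal potency below 2 µM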); settings: P. falciparum Dd2 in RBCs, LDH growth readout, 72 h; at 2 µM; active compounds read high
[2] = human hepatoma cell viability loss – ATP luminescence, cytotoxicity control for P. falciparum antimalarial project, primary screen (AID 2303;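 active = inhibition above 50%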); settings: HepG2 viability, 24-48 h, at 10 µM, active compounds read high
[3] = molecular target: L-lactate dehydrogenase (Plasmodium falciparum (isolate CDC / Honduras)) (UniProt Q27743); experiment: PfLDH activity inhibition – cell lysate, 3D7 strain, counter-screen for P. falciparum growth inhibition project (AID 2304); settings: P. falciparum 3D7 crude extract, LDH APAD/NBT absorbance; at 2 µM; active compounds read high
[4] = inhibition of 3D7 malaria parasite growth – strain 3D7 (AID 2306); settings: P. falciparum 3D7 erythrocytic growth, LDH absorbance, 72 h; at 2 µM; active compounds read high
[5] = molecular target: Calcium-dependent protein kinase 1 (Plasmodium falciparum (isolate 3D7)) (UniProt P62344); experiment: PfCDPK1 kinase inhibitors, biochemical, TCAMS library (AID 1159585; cut-off not given, nearly all actives have IC50 up to about 0.98 µM;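 also: inhibitors leave more ATP so luminescence rises with inhibition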); settings: recombinant PfCDPK1, Kinase-Glo ATP depletion luminescence
[6] = molecular target: Plasmodium falciparum protein kinase 6 (PK6, PF3D7_1337100) (UniProt Q8IDW1); experiment: PfPK6 kinase inhibitors, biochemical, TCAMS library (AID 1159586); settings: recombinant PfPK6, Kinase-Glo ATP depletion luminescence
[7] = molecular target: Protein kinase 7 (PK7), Plasmodium falciparum 3D7 (PF3D7_0213400) (UniProt Q7YTF7); experiment: inhibition of Plasmodium PK7 catalytic activity – biochemical, TCAMS antimalarial set, Kinase-Glo luminescence (AID 1159587); settings: recombinant PfPK7, Kinase-Glo ATP depletion luminescence
[8] = molecular target: Calcium-dependent protein kinase 4 (Plasmodium falciparum (isolate 3D7)) (UniProt Q8IBS5); experiment: PfCDPK4 kinase inhibitors, biochemical, TCAMS library (AID 1159588; cut-off not given, nearly all actives have IC50 up to about 0.91 µM); settings: recombinant PfCDPK4, Kinase-Glo ATP depletion luminescence
Chain of Calcium-dependent protein kinase 4 (Plasmodium falciparum (isolate 3D7)) (Q8IBS5 whole entry, looked up): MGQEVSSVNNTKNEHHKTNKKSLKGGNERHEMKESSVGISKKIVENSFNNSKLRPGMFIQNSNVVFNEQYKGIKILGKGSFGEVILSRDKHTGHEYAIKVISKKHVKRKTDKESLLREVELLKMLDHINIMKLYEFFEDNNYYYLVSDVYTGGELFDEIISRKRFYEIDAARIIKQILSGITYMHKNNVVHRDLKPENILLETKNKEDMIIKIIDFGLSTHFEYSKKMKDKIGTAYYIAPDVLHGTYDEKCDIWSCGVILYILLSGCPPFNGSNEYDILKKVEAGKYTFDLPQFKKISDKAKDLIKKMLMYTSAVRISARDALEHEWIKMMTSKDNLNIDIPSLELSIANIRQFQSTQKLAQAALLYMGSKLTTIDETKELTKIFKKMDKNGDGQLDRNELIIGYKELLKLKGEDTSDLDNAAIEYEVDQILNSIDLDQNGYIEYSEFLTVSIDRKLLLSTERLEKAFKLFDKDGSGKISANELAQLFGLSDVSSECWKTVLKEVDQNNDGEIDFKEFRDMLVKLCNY

Chain of L-lactate dehydrogenase (Plasmodium falciparum (isolate CDC / Honduras)) (Q27743 whole entry, looked up): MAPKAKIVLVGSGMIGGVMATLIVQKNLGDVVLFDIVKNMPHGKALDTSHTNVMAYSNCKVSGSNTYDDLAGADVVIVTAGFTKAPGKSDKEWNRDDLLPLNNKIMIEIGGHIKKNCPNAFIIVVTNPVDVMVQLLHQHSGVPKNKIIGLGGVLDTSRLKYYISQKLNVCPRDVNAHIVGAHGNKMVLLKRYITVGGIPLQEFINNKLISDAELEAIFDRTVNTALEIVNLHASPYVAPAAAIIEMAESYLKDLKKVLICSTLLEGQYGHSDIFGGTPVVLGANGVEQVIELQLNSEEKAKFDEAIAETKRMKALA
Chain of Protein kinase 7 (PK7), Plasmodium falciparum 3D7 (PF3D7_0213400) (Q7YTF7 1-343): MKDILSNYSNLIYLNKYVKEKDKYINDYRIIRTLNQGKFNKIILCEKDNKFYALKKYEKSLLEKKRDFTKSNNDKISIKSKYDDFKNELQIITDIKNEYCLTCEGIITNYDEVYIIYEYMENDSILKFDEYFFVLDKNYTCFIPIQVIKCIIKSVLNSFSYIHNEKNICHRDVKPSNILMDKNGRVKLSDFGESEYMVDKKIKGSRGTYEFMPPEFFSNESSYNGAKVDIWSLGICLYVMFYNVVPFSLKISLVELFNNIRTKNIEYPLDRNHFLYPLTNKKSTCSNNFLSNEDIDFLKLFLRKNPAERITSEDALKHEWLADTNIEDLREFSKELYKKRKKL
Chain of Plasmodium falciparum protein kinase 6 (PK6, PF3D7_1337100) (Q8IDW1 1-305): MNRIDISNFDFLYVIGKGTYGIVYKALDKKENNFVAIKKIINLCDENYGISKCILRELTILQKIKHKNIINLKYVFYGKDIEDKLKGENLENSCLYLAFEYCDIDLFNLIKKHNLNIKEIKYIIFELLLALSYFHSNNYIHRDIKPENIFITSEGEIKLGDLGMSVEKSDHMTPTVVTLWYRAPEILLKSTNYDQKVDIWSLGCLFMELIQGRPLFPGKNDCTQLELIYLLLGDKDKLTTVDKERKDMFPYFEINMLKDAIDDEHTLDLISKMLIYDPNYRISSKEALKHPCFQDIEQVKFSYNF
Chain of Calcium-dependent protein kinase 1 (Plasmodium falciparum (isolate 3D7)) (P62344 whole entry, looked up): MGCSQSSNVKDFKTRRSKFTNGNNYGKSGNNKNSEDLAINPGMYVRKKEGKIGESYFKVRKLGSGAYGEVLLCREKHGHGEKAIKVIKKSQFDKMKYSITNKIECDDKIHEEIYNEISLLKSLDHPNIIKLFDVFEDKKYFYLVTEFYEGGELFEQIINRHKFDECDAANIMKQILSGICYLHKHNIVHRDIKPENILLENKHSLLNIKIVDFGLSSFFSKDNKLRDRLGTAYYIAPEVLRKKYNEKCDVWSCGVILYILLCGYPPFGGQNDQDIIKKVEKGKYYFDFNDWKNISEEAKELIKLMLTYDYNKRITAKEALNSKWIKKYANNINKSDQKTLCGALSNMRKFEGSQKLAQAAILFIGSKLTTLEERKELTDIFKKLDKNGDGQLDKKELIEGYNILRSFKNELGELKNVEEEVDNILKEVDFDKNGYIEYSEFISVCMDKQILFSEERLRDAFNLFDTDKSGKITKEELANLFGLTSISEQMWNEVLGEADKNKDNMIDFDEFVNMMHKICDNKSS

| SMILES | growth inhibition [1] | inhibition [2] | inhibition [3] [%] | growth inhibition [4] | outcome [5] | outcome [6] | outcome [7] | outcome [8] |
| --- | --- | --- | --- | --- | --- | --- | --- | --- |
| N#Cc1ccc(N(CCOc2ccc(Cl)cc2)Cc2ccccc2C(F)(F)F)cc1C(F)(F)F | 64% (active) | 3% | 2 | 91% (active) | inactive | inactive | inactive | inactive |
| COc1cccc(C2CCN(CCCCNC(=O)c3ccc(NC(=O)c4ccc(Cl)cc4)cc3)CC2)c1 | 40% | 18% | -5 | 99% (active) | inactive | inactive | inactive | inactive |
| O=C(/C=C/c1ccc(C(F)(F)F)cc1)N1CCc2cc3nccc(N4CCN5CCC[C@H]5C4)c3cc21 | 21% | -7% | -1 | 86% (active) | inactive | inactive | inactive | inactive |
| Cc1sc(C)c(CNCCCNc2cc(=O)c3ccccc3[nH]2)c1Br | 15% | -4% | -2 | 93% (active) | inactive | inactive | inactive | inactive |
| CCc1cn2c3c(cc(C(=O)N[C@@H](Cc4ccccc4)[C@H](O)CNCc4ccccc4C)cc13)N(C)S(=O)(=O)CC2 | 98% (active) | 3% | 5 | 98% (active) | inactive | inactive | inactive | inactive |
| COc1ccc(C(=O)Nc2ccc3oc(-c4ccc(C(F)(F)F)cc4)cc3c2)cc1CCCN(C)C | 27% | 98% (active) | -1 | 98% (active) | inactive | inactive | inactive | inactive |
| CCCCCOc1c(CCC)cc(Cc2cnc(N)nc2N)cc1CCC | -3% | 58% (active) | -2 | 94% (active) | inactive | inactive | inactive | inactive |
| O=C(/C=C/c1ccc(CNCCN2CCOCC2)cc1)NCCc1ccccc1 | 3% | 9% | -2 | 94% (active) | inactive | inactive | inactive | inactive |
| Cc1nc(C)c(CC(=O)Nc2ccc(-c3cccc(-c4nc5c(C)cccc5[nH]4)c3)cc2)s1 | 38% | 41% | -1 | 101% (active) | inactive | inactive | inactive | inactive |
| O=C(Nc1ccc(Cl)cc1)c1cccc(CN2CCCN(Cc3cccc(O)c3)CC2)c1 | 43% | 14% | 3 | 98% (active) | inactive | inactive | inactive | inactive |
| O=C(Nc1ccccc1)Nc1cccc(-c2cc(CNCCc3ccccc3)sc2-c2ccncc2)c1 | 84% (active) | 14% | 7 | 100% (active) | inactive | inactive | inactive | inactive |
| CC(C)(C)NCCN(Cc1ccc(-c2ccc(C(F)(F)F)cc2)cc1)C(=O)Cn1c(CCc2cccc(F)c2F)nc(=O)c2c1CCC2 | 48% | 6% | 6 | 95% (active) | inactive | inactive | inactive | inactive |
| N#Cc1ccc(C(=O)Nc2ccc(-c3cccc(CN4CCCC4)c3)cc2)cc1 | 1% | 17% | -1 | 89% (active) | inactive | inactive | inactive | inactive |
| CC(C)c1ccc(NC(=O)c2cccc(CN3CCCN(Cc4cccc(O)c4)CC3)c2)cc1 | 33% | 25% | -2 | 97% (active) | inactive | inactive | inactive | inactive |
| Nc1nc(N)c2c(ccc3c2ncn3Cc2ccccc2)n1 | 96% (active) | 71% (active) | 4 | 96% (active) | inactive | inactive | inactive | inactive |
| NC(=O)c1c(Cl)nc2ccccc2c1Cl | -2% | 2% | -2 | 91% (active) | inactive | inactive | inactive | inactive |
| Clc1ccccc1C=NNc1ccnc2ccccc12 | 50% (active) | 25% | -3 | 100% (active) | inactive | inactive | inactive | inactive |
| Fc1ccc2nc(-c3ccc(-c4ccc(CNCCN5CCNCC5)cc4)s3)[nH]c2c1 | 2% | 24% | -1 | 96% (active) | inactive | inactive | inactive | inactive |
| Cc1sc2nc(CN3CCCC3)nc(-n3c(NCCO)nc4ccccc43)c2c1C | 11% | 19% | -2 | 96% (active) | inactive | inactive | inactive | inactive |
| CCOc1ccc2nc(C)cc(NN=Cc3cccc(C)n3)c2c1 | 73% (active) | 6% | 0 | 99% (active) | inactive | inactive | inactive | inactive |
| O=C(/C=C/c1ccc(C(F)(F)F)cc1)NCCCCCN1CCCN(C(=O)Nc2cccc(Cl)c2)CC1 | 3% | 16% | 3 | 92% (active) | inactive | inactive | inactive | inactive |

| SMILES | growth inhibition [1] | inhibition [2] | inhibition [3] [%] | growth inhibition [4] | outcome [5] | outcome [6] | outcome [7] | outcome [8] |
| --- | --- | --- | --- | --- | --- | --- | --- | --- |
| Cc1ccc(-c2nc3ccc(C(=O)NC4CCN(Cc5ccccc5)CC4)cc3[nH]2)cc1 | 53% (active) | 20% | -4 | 100% (active) | inactive | inactive | inactive | inactive |
| Nc1cc(C=Cc2ccc([N+](=O)[O-])s2)nc2ccccc12 | 48% | 89% (active) | -7 | 98% (active) | inactive | inactive | inactive | inactive |
| CN(CCc1ccccc1)c1ncc(-c2ccccc2CNCc2ccccc2O)cn1 | 94% (active) | 10% | -2 | 99% (active) | inactive | inactive | inactive | inactive |
| CC(C)(C)c1ccc(CN2CCCCC(NC(=O)c3cc(-c4ccccc4F)cs3)C2)cc1 (stereo not drawn) | 99% (active) | 6% | 3 | 101% (active) | inactive | inactive | inactive | inactive |
| COc1ccc2nccc([C@@H](O)CN3CCC(NC(=O)C(c4cccs4)N4CCN(c5ccc(F)cc5)CC4)CC3)c2c1 (stereo partly drawn) | 45% | 9% | 3 | 97% (active) | inactive | inactive | inactive | inactive |
| Cc1cccc2[nH]c(-c3cccc(-c4ccc(NC(=O)Nc5ccc(Cl)c(Cl)c5)cc4)c3)nc12 | 83% (active) | 53% (active) | 7 | 102% (active) | inactive | inactive | inactive | inactive |
| Oc1ccccc1CNCc1ccc(-c2cnc(N3CCCC(c4ccccc4)C3)nc2)cc1 (stereo not drawn) | 84% (active) | 6% | -4 | 99% (active) | inactive | inactive | inactive | inactive |
| NC(N)=Nc1nc(-c2cccc(NC(=O)Cc3ccccc3)c2)cs1 | 9% | 1% | -8 | 99% (active) | inactive | inactive | inactive | inactive |
| Cc1cccc2[nH]c(-c3cccc(-c4cccc(NC(=O)CCc5cnc[nH]5)c4)c3)nc12 | 86% (active) | 16% | 0 | 102% (active) | inactive | inactive | inactive | inactive |
| CC(=O)Nc1ccc2[nH]cc(C3CCN(CC4CCC(NC(=O)/C=C/c5ccc(Cl)c(Cl)c5)CC4)CC3)c2n1 (stereo not drawn) | 79% (active) | 17% | -1 | 101% (active) | inactive | inactive | inactive | inactive |
| CCOc1ccc(C=CC(=O)Nc2ccc3nc(N4CCOCC4)cc(C)c3c2)cc1OC | 23% | 14% | 5 | 92% (active) | inactive | inactive | inactive | inactive |
| CC1(C)Cc2c(oc3ncn(CCn4cnc5oc6c(c5c4=N)CC(C)(C)SC6)c(=N)c23)CS1 | 93% (active) | -11% | 0 | 98% (active) | inactive | inactive | inactive | inactive |
| C=CCn1c(=N)n(CC(O)c2ccc(Cl)c(Cl)c2)c2ccccc21 (stereo not drawn) | 80% (active) | 15% | 1 | 91% (active) | inactive | inactive | inactive | inactive |
| Cc1cc(N[C@@H](CC(C)C)C(=O)NCCc2ccccc2)nc(Nc2ccccc2)n1 | 38% | 1% | 1 | 100% (active) | inactive | inactive | inactive | inactive |
| COc1ccc2ncc(F)c(CCN3CC[C@H](NCc4cc(C#N)c5c(c4)OCCO5)[C@H](O)C3)c2c1 | 47% | 51% (active) | 2 | 96% (active) | inactive | inactive | inactive | inactive |
| CN1CCCC(CN2CCN(Cc3cccc(-c4cccc(-c5nc6ccccc6[nH]5)c4)c3)CC2)C1 (stereo not drawn) | 99% (active) | 45% | -8 | 100% (active) | inactive | inactive | inactive | inactive |
| O=C(NCCc1ccccc1)N(Cc1cccc(-c2ccc(CNCCc3ccccc3)cc2)c1)C1CCN(Cc2ccccc2)CC1 | 91% (active) | 94% (active) | -5 | 90% (active) | inactive | inactive | inactive | inactive |
| CC1CCC(C[C@@H](C(=O)N[C@H](C(=O)Nc2nccs2)[C@@H](C)O)[C@H](CCC(F)(F)F)N(O)C=O)CC1 (stereo partly drawn) | 94% (active) | -8% | 3 | 95% (active) | inactive | inactive | inactive | inactive |
| CCN(CC)C(C)(C)CN(Cc1ccc(-c2ccc(C(F)(F)F)cc2)cc1)C(=O)Cn1c(CCc2cccc(F)c2F)nc(=O)c2ccccc21 | 79% (active) | 53% (active) | -2 | 91% (active) | inactive | inactive | inactive | inactive |
| O=C(Nc1cccc(-c2nn3ncccc3c2-c2ccnc(Nc3cccc(C(F)(F)F)c3)n2)c1)c1c(F)cccc1F | 68% (active) | 49% | -2 | 97% (active) | inactive | inactive | inactive | inactive |
